Data taken from PubChem BioAssay (NCI).
About 83,000 compounds went through this panel and 20% of them were active in at least one assay; those are over-represented in the sample as a whole.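 Activity criterion: percent growth below 10, measured after cells in 96-well plates were exposed to a single compound concentration for 48 hours.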 The source made the active and inactive calls.

Each compound was assayed on A549/ATCC NSCLC (assay: NCI-60 one-dose screen, 48 h (100 = growth as untreated, 0 = no growth, -100 = all killed)). Conditions: 10 µM unless noted.
Method: Growth inhibition of the A549/ATCC human Non-Small Cell Lung tumor cell line is measured as a screen for anti-cancer activity. Cells are grown in 96 well plates and exposed to the test compound for 48 hours. Compounds are tested at a single concentration, which is 10^-5 M for most compounds. The reported endpoint is percent growth (GI% or GIPRCNT), where numbers from 0 - 100% represent growth inhibition, and numbers from -100% - 0 represent cell death. For example, a value of 40 represents 60% growth inhibition. A value of 0 means no net growth occurred over the course of the experiment. A value of -40 indicates 40% of cells at the beginning of the experiment died by the end of the experiment. A value of -100 means all cells are dead at the end of the experiment.
NCI-60 Human Tumor Cell Lines Screen was performed using the standard one-dose NCI protocol, which is described in more detail at https://dtp.cancer.gov/discovery_development/nci-60/default.htm.
Compounds with GIPRCNT values below 10 were considered active. Activity score was based on GIPRCNT using the following formula: […]
Score is 0 for GIPRCNT values of 100 or above, 50 for GIPRCNT values of 0, and 100 for GIPRCNT values of -100.

Row | SMILES | growth
1 | CC(=O)c1c(O)c(C)c(O)c2c1OC1=CC(=O)C(C(C)=O)C(=O)C12C (stereo not given) | 96% (inactive)
2 | CC(=O)C1Cc2ccccc2C1=O (stereo not given) | 106% (inactive)
3 | O=C(C[P+](c1ccccc1)(c1ccccc1)c1ccccc1)c1ccccc1 | 90.1% (inactive)
4 | OC(CSc1ccccc1)CN1CCN(c2ccc(Cl)cc2)CC1 (stereo not given) | 98.4% (inactive)
5 | c1ccc(-c2cc3cc4ccccc4cn3c2)cc1 | 89.9% (inactive)
6 | CCOC(=O)c1[nH]c(C#N)c(C(=O)OCC)c1C | 98% (inactive)
7 | CCC1CCCCN1C(=S)N/N=C(\C)c1ccccn1 (stereo not given) | 2.7% (active)
8 | O=[N+]([O-])c1ccc2c(c1)Cc1ccccc1-2 | 94.8% (inactive)
9 | CN(Cc1ccccc1)c1ccc(SC#N)cc1 | 92% (inactive)
10 | O=C(c1ccccc1)c1cc2ccccc2oc1=O | 95.9% (inactive)
11 | S=c1[nH]c2cc(Cl)ccc2s1 | 108% (inactive)
12 | CCN1CCCC(Nc2cc(C)nc(/N=C(/N)Nc3ccc(Cl)c(Cl)c3)n2)C1 (stereo not given) | -25.1% (active)
13 | CCCCCCCCCCCC[n+]1ccccc1 (tested in a mixture with another compound) | -32.3% (active)
14 | C(=N\Nc1ccc2ccccc2n1)/c1ccccn1 | 8.26% (active)
15 | COc1cccc2c1C(=O)c1c(O)c3c(c(O)c1C2=O)C[C@@](O)(C(=O)CO)C[C@@H]3OC1CC(OC(C)=O)C(OC(C)=O)C(C)O1 (stereo not given in full) | -44.6% (active)
16 | CCCCN(CCCC)CCCCCCCCCCO | 115% (inactive)
17 | O=C(/C=C/C(Cl)(Cl)Cl)Nc1ccc(Cl)cc1 | 103% (inactive)
18 | Cc1cc(I)nc2ccccc12 | 111% (inactive)
19 | S=C=Nc1ccc(N2CCOCC2)cc1 | 89.8% (inactive)
20 | NC(=S)N/N=C\c1nccc2c(C(F)(F)F)cccc12 | 3.44% (active)

Row | SMILES | growth
21 | CCCCC(C=O)(C=C=C(C)C)CC (stereo not given) | 94.3% (inactive)
22 | Cc1ccc2cccc(OC(=O)Nc3cccc(C(F)(F)F)c3)c2n1 | 42.7% (inactive)
23 | Nc1ccc(-c2ccc(N)c(S(=O)(=O)O)c2)cc1S(=O)(=O)O | 117% (inactive)
24 | CC1=CC(=NC(=O)CBr)C=C/C1=N\S(=O)(=O)c1ccccc1 | 87% (inactive)
25 | COC(=O)c1nc(=S)[nH]c(C(=O)OC)c1C(=O)c1ccc(Cl)c(Cl)c1 | 105% (inactive)
26 | OCCOSCCO | 111% (inactive)
27 | CN=C(N)N/N=C(\c1ccccc1)c1ccc(Br)cc1 | 9.47% (active)
28 | S=C(S)OCN1CCOCC1 | 91.6% (inactive)
29 | CCCCC(CCc1ccc([N+](=O)[O-])cc1)(C(C)=O)C(=O)OCC (stereo not given) | 100% (inactive)
30 | C[C@@]1(CO)[C@H](O)CC[C@@]2(C)[C@H]1CC[C@H]1C[C@@H]3C[C@@]12CC[C@@]3(O)COC(=O)CN | 3.43% (active)
31 | CCC(=O)c1cc([N+](=O)[O-])c(Br)s1 | 105% (inactive)
32 | CC(O)C(O)C(O)C(O)C(O)C(=O)NNc1ccccc1 (stereo not given) | 90.9% (inactive)
33 | Oc1ccc(Nc2ccc3ccccc3c2)cc1 | 55.3% (inactive)
34 | COc1ccc2c(c1OC)OCC(CN(C)C)C2=O (stereo not given) | 98.9% (inactive)
35 | O=C(c1ccccc1)C(Br)C(Br)c1ccccc1 (stereo not given) | 99.2% (inactive)
36 | O=S(=O)(O)c1cnccn1 | 73.9% (inactive)
37 | c1csc(-c2[nH]nc3c2CCc2ccccc2-3)c1 | 89.1% (inactive)
38 | Oc1ccc(Cl)cc1Cc1cc(Cl)ccc1O | 61% (inactive)
39 | O=C(CBr)c1ccc(OC(=O)c2ccccc2)cc1 | 100% (inactive)
40 | CC(C)Nc1ccc(Nc2ccc(NC(C)C)cc2)cc1 | 40.9% (inactive)
